The source of these data is the supplement of paper PMC7156485.

The structures appear in SMILES notation. ± gives the standard deviation of the averaged measurements.
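Note: TDF denotes transformed human dermal fibroblasts of mesenchymal origin.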

The test system of this assay is HCC1569. Put plainly: cell number relative to DMSO (% of DMSO); higher = more cells (less growth inhibition / toxicity). Particulars: concentration: 10 µM; 24 h. In a few lines: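 Cell number or H1.0 nuclear intensity appears as percent of the plate control, based on the median of replicates. Measurements came from HCC1569 and TDF cells exposed in triplicate to compounds at 10 µM for 24 h at 37 °C, then imaged in six fields per well at ×10. Positional effects were smoothed out of HCC1569 values.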
In the case of `COC1=CC(=O)CC(C)C12Oc1c(Cl)c(OC)cc(OC)c1C2=O` (single isomer, unassigned; (+)) [(+)-Griseofulvin], the cell number worked out at 100.

For `S=C([S-])OC1CC2CC1C1CCCC21.[K+]` [D-609 potassium], the cell number was found to be 100.

`Cc1ccccc1/N=N/c1ccc(NC(=O)c2ccnn2C)c(C)c1` registered a cell number of 94.6.

Compound `S=C([S-])OC1CC2CC1C1CCCC21.[K+]` (stereo unspecified) returned a cell number of 102.

As for `N[C@@H](CCCC(=O)O)C(=O)O` [L-2-aminoadipic acid], the cell number was found to be 105.

Compound `CCc1ccc(CCOc2ccc(CC3SC(=O)NC3=O)cc2)nc1` (stereo unspecified) [Pioglitazone] displayed a cell number of 102.

For the compound `OC[C@H]1NC[C@@H](O)[C@@H]1O` [1,4-Dideoxy-1,4-imino-D-arabinitol], the cell number amounted to 105.

In the case of `CC1=CC(=O)C2=C(C)CCC3C(C)C(=O)OC3C12` (stereo unspecified) [Leucomisine], the cell number was determined as 99.3.

Consider `C#CC(N)CCC(=O)O` (stereo unspecified) [gamma-Acetylinic GABA], for which the cell number was found to be 103.

Compound `COc1ccc(C2Sc3ccccc3N(CCN(C)C)C(=O)C2OC(C)=O)cc1.Cl` (stereo unspecified) [Diltiazem hydrochloride] displayed a cell number of 101.

As for `COC(=O)C1=C(C)NC(C)=C(C(=O)OCCN(C)Cc2ccccc2)C1c1cccc([N+](=O)[O-])c1.Cl` (stereo unspecified) [Nicardipine hydrochloride], the cell number amounted to 96.7.

As to `Nc1nc2ccccc2c2ccccc12` [6-phenanthridinamine], the cell number worked out at 88.1.

On to `Cc1ncc([N+](=O)[O-])n1CCO` [Metronidazole], for which the cell number came out at 102.

In turn, `Cc1ccc(-c2ncc(Cl)cc2-c2ccc(S(C)(=O)=O)cc2)cn1` [Etoricoxib] came in with a cell number of 106.

`CCN1C(=O)C=CC1=O` [N-Ethylmaleimide] yielded a cell number of 102 ± 5.4.

`CCCCCCCCCCCCCC(=O)O` [Tetradecanoic acid] yielded a cell number of 99.4.

In turn, `N=C(N)c1ccc(OCCCCCOc2ccc(C(=N)N)cc2)cc1.O=S([O-])OCCO.O=S([O-])OCCO` [Pentamidine isethionate] had a cell number of 93.1.

In the case of `O=C(O)CO.[NH2-].[NH2-].[Pt+2]` [Nedaplatin], the cell number was 94.6.

`CN1CCN(c2c(F)cc3c(=O)c(C(=O)O)cn4c3c2SCC4)CC1` [Rufloxacin] yielded a cell number of 107.

`Cl.Cl.NCCNc1ncc(C(N)=O)c(Nc2cccc(C(F)(F)F)c2)n1.O.O` [Syk Inhibitor II]: the cell number is 82.1.

The compound `CCCCCCCCCCCCCCCC(=O)NCCc1ccc(O)c(O)c1` [Palmitoyl dopamine] returned a cell number of 92.7.

The compound `CCCCCC=CCC=CCC=CCCCCCCC(=O)OC(COCCCCCCCCCCCCCCCC)COP(=O)([O-])OCC[N+](C)(C)C` (stereo unspecified) registered a cell number of 101.

Compound `COc1c2c(nc3ccccc13)OC(C(C)(O)CO)C2` (stereo unspecified) [Dubinidine] came in with a cell number of 102 ± 7.2.

On to `CNC(=O)C1OC(n2cnc3c(NCc4ccc(N)cc4)ncnc32)C(O)C1O` (stereo unspecified), for which the cell number amounted to 99.9.

Compound `CN(C(Cc1ccc(OS(=O)(=O)c2cccc3cnccc23)cc1)C(=O)N1CCN(c2ccccc2)CC1)S(=O)(=O)c1cccc2cnccc12` (stereo unspecified) returned a cell number of 75.2 ± 17.

Take `O=C(O)c1cc(N(Cc2ccccc2O)Cc2ccccc2O)ccc1O` [Lavendustin B]: the cell number stood at 102.

Regarding `COC(=O)CCc1ccc(OCC(O)CNC(C)C)cc1` (stereo unspecified) [Esmolol], the cell number was 100.

`Clc1ccc2c(c1)CCc1cccnc1C2=C1CCNCC1` [Desloratadine]: the cell number was found to be 98.1.

`CC(=O)N1CCN(c2ccc(OCC3COC(Cn4ccnc4)(c4ccc(Cl)cc4Cl)O3)cc2)CC1` (stereo unspecified) [Ketoconazole] had a cell number of 85.7 ± 11.

`Nc1nccc2c1ncn2C1OC(CO)C(O)C1O` (stereo unspecified) [3-deazaadenosine] had a cell number of 97.

In the case of `CN(C)CCN1C(=O)c2ccccc2N(C)c2ccccc21` [Dibenzepine], the cell number came out at 102.

`COc1ccc2cc1Oc1ccc(cc1)CC1c3cc(c(OC)cc3CCN1C)Oc1c(OC)c(OC)c(OC)c3c1C(C2)N(C)CC3` (stereo unspecified) [Hernandezine]: the cell number was found to be 93.5.

`O=c1oc2c(O)c(O)cc3c(=O)oc4c(O)c(O)cc1c4c23` [Ellagic acid] registered a cell number of 102.

Compound `CC1CCN(C(=O)CC#N)CC1N(C)c1ncnc2[nH]ccc12` (stereo unspecified) [Tasocitinib] showed a cell number of 110.

Regarding `O.O=c1c(O)c(-c2ccc(O)cc2O)oc2cc(O)cc(O)c12`, the cell number turned out to be 104.

As for `O=c1nc[nH]c2c1ncn2C1CCC(CO)O1` (stereo unspecified) [Didanosine], the cell number came out at 101.
